Measured values from PubChem BioAssay (NCATS).
Records with an inconclusive call do not appear. Where a call stands in place of a potency, no number is given. Some structures have more than one record in an assay (separate samples or runs), and their calls can disagree. Activity calls are given as the source filed them. Calls come from the whole dose curve; as a rule, active = well fitted inhibition curve with a large enough effect; inconclusive = small, poorly fitted or top-dose-only effect; inactive = flat fitted curve, though single readings scatter.

Assays:
Assay in all cases: qHTS profiling for inhibitors of Plasmodium falciparum proliferation (AID 504749); note: nearly all actives have a fitted effect of over 60% in size
Details in all cases: P. falciparum in erythrocytes, SYBR Green DNA, 72 h; series mostly up to 28.7 µM
DIV17 = test system: DIV17
In short: (§1)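 P. falciparum-infected erythrocytes (0.3% parasitemia, 2.5% hematocrit) incubated with compound 72 h at 37 C, 5% CO2. Parasite DNA detected by SYBR Green after lysis, overnight at room temperature; normalised to 0.29 uM artemisinin and DMSO.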

DIV30 = test system: DIV30
In short: as §1

Dd2 = test system: Dd2
In short: as §1

ECU = test system: ECU
In short: as §1

FAB9 = test system: FAB9
In short: as §1

GB4 = test system: GB4
In short: as §1

HB3 = test system: HB3
In short: as §1

ICS = test system: ICS
In short: as §1

JCK = test system: JCK
In short: as §1

N140 = test system: N140
In short: as §1
Potency is the fitted concentration of half-maximal effect.

SMILES	Potency (DIV17)	outcome (DIV30)	Potency (Dd2)	Potency (ECU)	outcome (FAB9)	Potency (GB4)	Potency (HB3)	Potency (ICS)	outcome (JCK)	Potency (N140)
O=C(O)c1cc(-c2ccccc2)nc2ccccc12	inactive	inactive	inactive	inactive	inactive	inactive	inactive	inactive	inactive	inactive
CC/C(=C(\c1ccccc1)c1ccc(OCCN(C)C)cc1)c1ccccc1					inactive	10.7 µM (active)	inactive	12.6 µM (active)	inactive	
O=c1[nH]cnc2c1ncn2[C@H]1CC[C@@H](CO)O1		inactive	inactive	inactive	inactive			10 µM (active)	inactive	inactive
CCCCCN(C)CCC(O)(P(=O)(O)O)P(=O)(O)O	inactive	inactive	inactive	inactive	inactive	inactive	inactive	inactive	inactive	inactive
CC(=O)CCCCn1c(=O)c2c(ncn2C)n(C)c1=O	inactive	inactive	inactive	inactive	inactive	inactive	inactive	inactive	inactive	inactive
CCCCC1C(=O)N(c2ccccc2)N(c2ccccc2)C1=O			inactive	8.91 µM (active) and inactive	inactive	12 µM (active)	inactive	11.2 µM (active)	inactive	
CC(=O)O[C@]1(C(C)=O)CC[C@H]2[C@@H]3C=C(Cl)C4=CC(=O)[C@@H]5C[C@@H]5[C@]4(C)[C@H]3CC[C@@]21C			inactive	inactive	inactive		inactive	12.6 µM (active)	inactive	inactive
CCN(CC)CCOC(=O)c1ccc(N)cc1	inactive	inactive	inactive	inactive	inactive	inactive	inactive	inactive	inactive	inactive
CC1=C(/C=C/C(C)=C/C=C/C(C)=C/C(=O)Nc2ccc(O)cc2)C(C)(C)CCC1	16.9 µM (active)		11.2 µM (active)			10.7 µM (active)	11.2 µM (active)	11.2 µM (active)		10 µM (active)
COc1ccccc1N1CCN(CCCNc2cc(=O)n(C)c(=O)n2C)CC1	inactive	inactive	inactive	inactive	inactive	inactive	inactive	inactive	inactive	inactive
O=C1Nc2ccc(Cl)cc2C(C#CC2CC2)(C(F)(F)F)O1 (centres undefined)		inactive	inactive	inactive	inactive		inactive		inactive	inactive
NC(N)=Nc1nc(CSCC/C(N)=N/S(N)(=O)=O)cs1	inactive	inactive	inactive	inactive	inactive	inactive	inactive	inactive	inactive	inactive
CN(C)CCC(c1ccccc1)c1ccccn1 (centres undefined)	9.53 µM (active)		inactive	inactive	inactive	7.57 µM (active)	inactive	inactive	inactive	inactive
O=C(NCCN1CCOCC1)c1ccc(Cl)cc1	inactive	inactive	inactive	inactive	inactive	inactive	inactive	inactive	inactive	inactive
NCCS	inactive	inactive	inactive	inactive	inactive	inactive	inactive	inactive	inactive	inactive
Cc1cnc(C(=O)O)c[n+]1[O-]	inactive	inactive	inactive	inactive	inactive	inactive	inactive	inactive	inactive	inactive
CC1(C)O[C@H]2C[C@@H]3[C@H]4CCC5=CC(=O)C=C[C@]5(C)[C@@]4(F)[C@@H](O)C[C@]3(C)[C@]2(C(=O)CO)O1	inactive		inactive	inactive	inactive	inactive	inactive		inactive	inactive

SMILES	Potency (DIV17)	outcome (DIV30)	Potency (Dd2)	Potency (ECU)	outcome (FAB9)	Potency (GB4)	Potency (HB3)	Potency (ICS)	outcome (JCK)	Potency (N140)
Clc1ccc(Cn2c(CN3CCCC3)nc3ccccc32)cc1			inactive	inactive	inactive		inactive		inactive	inactive
O=C1NCC2(CCN(CCc3ccccc3)CC2)O1	inactive	inactive	inactive	inactive	inactive	inactive	inactive	inactive	inactive	inactive
Cc1cccc(C)c1OCC(C)N (centres undefined)				inactive	inactive	13.5 µM (active)	inactive	inactive	inactive	
CCN(CC)C(=O)c1ccc(O)c(OC)c1	inactive	inactive	inactive	inactive	inactive	inactive	inactive	inactive	inactive	inactive
O=C(O)c1c(Cl)c(Cl)c(Cl)c(Cl)c1-c1c2cc(I)c(=O)c(I)c-2oc2c(I)c(O)c(I)cc12	inactive	inactive	inactive	inactive	inactive	inactive	inactive	inactive	inactive	inactive
CC(=O)c1ccc(S(=O)(=O)NC(=O)NC2CCCCC2)cc1	inactive	inactive	inactive	inactive	inactive	inactive	inactive	inactive	inactive	inactive
C[N+](C)(C)CCCCCC[N+](C)(C)C	inactive	inactive	inactive	inactive	inactive	inactive	inactive	inactive	inactive	inactive
CCN(CC)CCNC(=O)c1ccc(N)cc1	inactive	inactive	inactive	inactive	inactive	inactive	inactive	inactive	inactive	inactive
COc1ccc(Cc2nccc3cc(OC)c(OC)cc23)cc1OC	inactive	inactive	inactive	inactive	inactive	inactive	inactive	inactive	inactive	inactive
C[C@@H](O)[C@H]1C(=O)N2C(C(=O)O)=C(S[C@@H]3CN[C@H](C(=O)N(C)C)C3)[C@H](C)[C@H]12	inactive	inactive	inactive	inactive	inactive	inactive	inactive	inactive	inactive	inactive
CCCNC(=O)NS(=O)(=O)c1ccc(Cl)cc1	inactive	inactive	inactive	inactive	inactive	inactive	inactive	inactive	inactive	inactive
O=C1NC(=O)C(c2ccccc2)(c2ccccc2)N1	inactive	inactive	inactive	inactive	inactive	inactive	inactive	inactive	inactive	inactive
CCN1CCC[C@H]1CNC(=O)c1cc(S(N)(=O)=O)ccc1OC	inactive	inactive	inactive	inactive	inactive	inactive	inactive	inactive	inactive	inactive
CCOC(=O)O[C@]1(C(=O)OCCl)CC[C@@H]2[C@H]3CCC4=CC(=O)C=C[C@]4(C)[C@@H]3[C@@H](O)C[C@@]21C	inactive		inactive	inactive	inactive	inactive	inactive	inactive	inactive	inactive
CC(=O)N[C@@H](CS)C(=O)O	inactive	inactive	inactive	inactive	inactive	inactive	inactive	inactive	inactive	inactive
COCCCCC(=NOCCN)c1ccc(C(F)(F)F)cc1	6.75 µM (active)					5.36 µM (active)				
O=C(O)Cc1cccc2ccccc12	inactive	inactive	inactive	inactive	inactive	inactive	inactive	inactive	inactive	inactive
